Assay [1] is described as follows: qHTS assay to identify small molecule agonists of the vitamin D receptor (VDR) signaling pathway - cell viability counter screen (AID 743224). Further: nearly all actives have a fitted effect of over 50% in size. Further: potency means the concentration at half of the fitted maximal effect. The essentials: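 Counter screen run in the same wells as the VDR-bla reporter assay: CellTiter-Glo luminescence, 30 min at room temperature, after 16 h compound treatment at 37C of cells pre-plated for 4 h.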
In general terms: qHTS replaces the single test concentration by a dilution series.

The nature of assay [2]: qHTS assay to identify small molecule antagonists of the vitamin D receptor (VDR) signaling pathway - cell viability counter screen (AID 743225). Further: nearly all actives have a fitted effect of over 50% in size. Further: potency means the concentration at half of the fitted maximal effect. The gist of the method: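 Cytotoxicity toward the VDR-bla HEK 293T line was scored by ATP-based CellTiter-Glo luminescence, read in the wells already used for the beta-lactamase readout after 16 h compound treatment under 3 nM 1-alpha,25-dihydroxyvitamin D3 stimulation.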

Assay [3] is described as follows: qHTS assay to identify small molecule agonists of the NFkB signaling pathway - cell viability counter screen (AID 1159515; calls by dose curve; further: nearly all actives have a fitted effect of over 55% in size; further: potency means the concentration at half of the fitted maximal effect). The essentials:
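Read by CellTiter-Glo luminescence (30 min, room temperature) in the wells also used for the beta-lactamase FRET read. ME-180 NFkB-bla cells at 2,000 per well were plated overnight, then exposed to compound for 5 hr at 37 C.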

Assay [4] can be described thus: qHTS assay to identify small molecule agonists of the endoplasmic reticulum stress response signaling pathway (AID 1159516; active means well fitted activation curve with a large enough effect in the signal ratio in the repeat runs, not every such curve was filed as active; the % refers to the signal ratio; further: potency means the concentration at half of the fitted maximal effect; on activation: on the % scale 0 is the no-effect control and ±100 the full control effect). The essentials: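 Ratiometric FRET readout (405 nm excitation; 460 and 530 nm emission) of a beta-lactamase gene driven by the ER stress response element, after 2 hr substrate loading. HeLa ESRE-bla cells were seeded overnight and treated with compounds for only 5 hr at 37 C.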

Assay [5] in a line: qHTS assay to identify small molecule agonists of the endoplasmic reticulum stress response signaling pathway - cell viability counter screen (AID 1159517; calls by dose curve; further: nearly all actives have a fitted effect of over 50% in size; further: potency means the concentration at half of the fitted maximal effect). The essentials:
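Cytotoxicity of test compounds toward ESRE-bla HeLa cells was assessed after 5 hr exposure. The luminescent CellTiter-Glo signal was measured 30 min after reagent addition.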

The nature of assay [6]: qHTS assay to identify small molecule antagonists of the retinoid-related orphan receptor gamma (ROR-gamma) signaling pathway - cell viability counter screen (AID 1159520). Further: nearly all actives have a fitted effect of over 50% in size. Further: potency means the concentration at half of the fitted maximal effect. The essentials: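 Tet-on ROR gamma CHO cells (1,000/well) were plated 4 hr, given compounds in DMSO for 2 hr at 37 C, then induced with 1 uM final doxycycline for 16 hr. Viability was read as ATP by CellTiter-Glo luminescence after 30 min.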

Assay [7] can be described thus: qHTS assay to identify small molecule agonists of the AP-1 signaling pathway - cell viability counter screen (AID 1159525; calls by dose curve; further: nearly all actives have a fitted effect of over 55% in size; further: potency means the concentration at half of the fitted maximal effect). The essentials:
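Each titration point was normalised to DMSO and tetra n-octyl ammonium bromide controls. The read was Cell Titer Glo luminescence after 30 min at RT, following 5 h compound exposure of ME-180 AP-1-bla cells at 37 °C.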

Assay [8] can be described thus: qHTS assay to identify small molecule agonists of the AP-1 signaling pathway (AID 1159526; calls by dose curve; further: on the % scale 0 is the no-effect control and ±100 the full control effect).
Assay [9] concerns the target Retinoic acid receptor RXR-alpha (Homo sapiens) (UniProt P19793). Kind of assay: qHTS assay to identify small molecule agonists of the RXR signaling pathway (AID 1159527; calls by dose curve; further: on the % scale 0 is the no-effect control and ±100 the full control effect; nearly all actives have a fitted effect of over 35% in size). The gist of the method: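 Reporter activation is measured as beta-lactamase activity via FRET substrate cleavage (emission 460/530 nm) in HEK 293T cells expressing an RXR-alpha-driven bla construct, following 16 hr compound exposure at 37 C.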

The nature of assay [10]: qHTS assay to identify small molecule agonists of the RXR signaling pathway - cell viability counter screen (AID 1159529). Further: nearly all actives have a fitted effect of over 50% in size. Further: potency means the concentration at half of the fitted maximal effect. The essentials:
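Tox21 10K compounds were tested for cytotoxicity against GeneBLAzer RXR-alpha HEK 293T cells grown in 2% charcoal-stripped FBS. Exposure lasted 16 hr at 37 C, 5% CO2; viability read by CellTiter-Glo luminescence.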

Assay [11] can be described thus: qHTS assay to identify small molecule antagonists of the retinoid acid receptor (RAR) signaling pathway - cell viability counter screen (AID 1159551). Further: nearly all actives have a fitted effect of over 35% in size. Further: potency means the concentration at half of the fitted maximal effect. The gist of the method:
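Cytotoxicity counter screen: ATP content quantified by CellTiter-Glo luminescence in C3RL4 cells treated 6 hr at 37 C with compound and retinol (1 uM final). Cells plated at 1,000/well and cultured overnight before dosing.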

For assay [12], the target named is Nuclear receptor ROR-gamma (Homo sapiens) (UniProt P51449). Kind of assay: qHTS assay to identify small molecule antagonists of the retinoid-related orphan receptor gamma (ROR-gamma) signaling pathway (AID 1159521; further: nearly all actives have a fitted effect of over 50% in size; further: potency means the concentration at half of the fitted maximal effect). The gist of the method:
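Readout: ONE-Glo luciferase luminescence, 30 min at room temperature. System: Tet-on RORγ CHO, RORE-LUC. Sequence: compound 2 h, doxycycline 1 uM final, 16 h at 37 C.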

A short description of assay [13]: qHTS assay to identify small molecule antagonists of the retinoic acid receptor (RAR) signaling pathway (AID 1159552; further: nearly all actives have a fitted effect of over 50% in size; further: potency means the concentration at half of the fitted maximal effect). The gist of the method:
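Overnight-plated C3RL4 reporter cells get compound, then retinol to 1 uM final; plates sit 6 hr at 37 C, 5% CO2. A luciferase reagent is added and light output recorded after 30 min at room temperature.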

A short description of assay [14]: qHTS assay to identify small molecule antagonists of the estrogen related receptor signaling pathway with the pleiotropic PPARgamma coactivator (PGC) cell viability counter screen (AID 1224822; further: potency means the concentration at half of the fitted maximal effect). The gist of the method: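 Viability counter-screen read by fluorescence intensity after 30 min with CellTiter-Fluor at 37 C; PGC/ERR reporter cells were exposed to compounds for 17.5 h at 37 C following a 6 h preincubation.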

Assay [15] in a line: qHTS assay to identify small molecule agonists of the retinoic acid receptor (RAR) signaling pathway (AID 1159553). Further: potency means the concentration at half of the fitted maximal effect. The essentials: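 Luminescence was measured 30 min after luciferase reagent addition at room temperature. Before that, C3RL4 reporter cells (1,000 per well, plated overnight) were treated with compound for 6 hr at 37 C and 5% CO2.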
Assay [16] in a line: qHTS assay to identify small molecule antagonists of the estrogen related receptor (ERR) signaling pathway - cell viability counter screen (AID 1224818).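 Further: series mostly up to about 46 µM; viability measured after 17.5 h of compound exposure; on the % scale 0 is the no-effect control and ±100 the full control effect.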 The essentials:
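Cytotoxicity counter screen: fluorescence from CellTiter-Fluor, added after 17.5 h compound exposure at 37 C and read 30 min later. ERR cell line seeded at 2,000 cells/well, preincubated 6 h before dosing.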

A short description of assay [17]: qHTS assay to identify small molecule antagonists of the estrogen related receptor (ERR) signaling pathway (AID 1224819). The essentials: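 LOPAC library screened for antagonism as reduced One-Glo luminescence in ERR reporter cells (2,000/well). Compounds were added after 6 h pre-incubation and left 18 h at 37C; reading followed a 30 min room-temperature reagent step.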

A short description of assay [18]: qHTS assay to identify small molecule agonists of the estrogen related receptor (ERR) signaling pathway (AID 1224820). Further: on the % scale 0 is the no-effect control and ±100 the full control effect. The gist of the method:
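Luminescence readout (One-Glo, 30 min RT) from NTP-supplied ERR cell line exposed to compounds for 18 h at 37 C. Cells seeded 2,000 per well and pre-incubated 6 h before pin-tool compound transfer.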

In assay [19] the test system is estrogen-related receptor alpha (ERRalpha) with PGC-1alpha coactivator, human. Nature of the assay: qHTS assay to identify small molecule antagonists of the estrogen related receptor signaling pathway with the pleiotropic PPARgamma coactivator (PGC) (AID 1224821; calls by dose curve). The essentials: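 PGC/ERR reporter cells; 6 h pre-incubation 37 C/5% CO2; pin-tool compound in DMSO, 18 h 37 C; One-Glo added, 30 min RT; luminescence read. qHTS antagonist mode.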

Where “and” joins values, the source holds several entries; their conditions need not be identical. Equal entries are not always repeated. Records with an inconclusive call do not appear. A structure can be active in one record and inactive in another. Calls of active or inactive are those of the source. Unless noted, the call rests on the fitted dose curve; in most records, active means well fitted curve in the direction sought with a large enough effect in the repeat runs; inconclusive means weak or mixed curves; inactive means no such curve, though single readings can be large; an effect the other way counts as inactive or inconclusive.

Retinoic acid receptor RXR-alpha (Homo sapiens), sequence (P19793 whole entry, looked up): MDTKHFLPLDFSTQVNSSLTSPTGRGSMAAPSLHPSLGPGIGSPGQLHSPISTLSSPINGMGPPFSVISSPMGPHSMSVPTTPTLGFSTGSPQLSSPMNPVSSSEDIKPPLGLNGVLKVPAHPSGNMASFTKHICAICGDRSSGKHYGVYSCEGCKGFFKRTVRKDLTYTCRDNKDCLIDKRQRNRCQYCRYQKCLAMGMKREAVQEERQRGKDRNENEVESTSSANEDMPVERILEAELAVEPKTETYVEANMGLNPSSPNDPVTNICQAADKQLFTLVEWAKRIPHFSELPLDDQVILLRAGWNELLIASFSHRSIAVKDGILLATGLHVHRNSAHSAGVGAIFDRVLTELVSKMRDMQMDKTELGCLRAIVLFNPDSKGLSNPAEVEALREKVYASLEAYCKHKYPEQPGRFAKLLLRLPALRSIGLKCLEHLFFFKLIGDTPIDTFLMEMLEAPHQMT

As to `CC1(C)S[C@@H]2[C@H](NC(=O)[C@H](N)c3ccccc3)C(=O)N2[C@H]1C(=O)O`, the Potency result in [1], in [2], in assay [3], in assay [4], in assay [5] and in assay [6] was “inactive” in each case. The Potency entry in assay [7], in assay [8], in assay [9], in assay [10] and in assay [11] was “inactive” each time.

For `Cc1ccc(S(=O)(=O)O)cc1`, the Potency result in assay [1], in assay [2], in assay [3], in assay [4], in [5] and in assay [6] was “inactive” in each case. Besides, the Potency result in assay [7], in assay [8], in assay [9], in assay [10] and in [11] was “inactive” in each case.

As for `CNNCc1ccc(C(=O)NC(C)C)cc1`, the Potency entry in [1], in assay [2], in assay [3], in assay [4], in assay [5] and in assay [6] was “inactive” in each case. For the same molecule, the Potency result in assay [7], in assay [8], in assay [10] and in [11] was “inactive” throughout.

Consider `CC/C(=C(\c1ccccc1)c1ccc(OCCN(C)C)cc1)c1ccccc1`, for which the Potency entry in assay [2] was “inactive and 15.6 µM (active) and 21.3 µM (active)”; in assay [3] it was 26.8 µM (active) [middle of 5 runs]; in assay [5], 49 µM (active) [middle of 4 runs]; in [6] it was 61.1 µM (active) [middle of 4 runs]; in assay [12] it was 27.5 µM (active) [middle of 5 runs]; in [7], 23.9 µM (active) [middle of 5 runs]. Moreover, the Potency in assay [10] was 15.5 µM (active) [middle of 5 runs]; in assay [11], 61.5 µM (active) and 61.1 µM (active) and 54.9 µM (active); in assay [13], 54.4 µM (active) [middle of 5 runs]; in assay [14] it was 27.6 µM (active).

Turning to `Nc1c2c(nc3ccccc13)CCCC2`, the Potency entry in assay [1], in assay [2], in assay [3], in [5], in assay [6] and in [12] was “inactive” in each case. The Potency entry in [7], in assay [8], in assay [10], in assay [11], in [13] and in [15] was “inactive” in each case. The Potency entry in assay [17] and in assay [14] was “inactive” throughout. For the same molecule, the result in [16], in assay [18] and in assay [19] was inactive.

With `Cc1cc(=O)oc2cc(O)ccc12`, the Potency entry in assay [1], in assay [2], in assay [3], in assay [5], in [6] and in assay [7] was “inactive” each time. The Potency result in assay [8], in assay [10] and in assay [11] was “inactive” in each case. In addition, the Potency in assay [4] is 49 µM (active) and 19 µM (active).

Regarding `CC(O)(P(=O)(O)O)P(=O)(O)O`, the Potency entry in assay [1], in [2], in [3], in [4], in assay [5] and in assay [6] was “inactive” each time. The Potency result in [7], in assay [8], in [10] and in assay [11] was “inactive” each time.

Take `COc1ccc2c(c1)c(CC(=O)O)c(C)n2C(=O)c1ccc(Cl)cc1`: the Potency result in assay [1], in assay [2], in [3], in assay [4], in assay [5] and in assay [6] was “inactive” each time. Also, the Potency result in assay [7], in assay [8], in assay [10], in [11], in assay [13] and in [15] was “inactive” in each case. Also, the Potency result in assay [17] and in assay [14] was “inactive” throughout. The molecule was called inactive in assay [16], in assay [18] and in [19].

For the molecule `CCc1nc(N)nc(N)c1-c1ccc(Cl)cc1`, the Potency in assay [1] is 17.4 µM (active). Also, the Potency entry in [3], in assay [4], in assay [5], in assay [6], in assay [12] and in assay [7] was “inactive” throughout. In addition, in assay [11], the Potency result is “inactive”.

Take `CN(C)C(=S)SC(=S)N(C)C`: the Potency in assay [1] is 1.26 µM (active) and 692 nM (active) and 1.06 µM (active); in [3], 5.02 µM (active) and 977 nM (active) and 6.74 µM (active); in [6], 2.37 µM (active); in assay [12] it was 703 nM (active) and 770 nM (active) and 1.06 µM (active); in assay [7], 11.2 µM (active) and 5.49 µM (active) and 16.9 µM (active); in assay [10], 5.02 µM (active) and 3.89 µM (active) and 1.9 µM (active). Moreover, the Potency in assay [11] is 48.6 µM (active); in assay [13], 1.77 µM (active) and 1.93 µM (active) and 2.37 µM (active); in assay [15], 0.668 µM (active). Further, the Potency entry in assay [2] and in assay [5] was “inactive” throughout.
